Inconclusive results are not listed. Calls of active or inactive are those of the source. The call rests on the fitted dose curve; in most records, active means well fitted curve in the direction sought with a large enough effect; inconclusive means small, poorly fitted or top-dose-only effect, or another doubt; inactive means no such curve, though single readings can be large; an effect the other way counts as inactive or inconclusive.
What was measured:
[1] = qHTS of pediatric cancer cell lines to identify multiple opportunities for drug repurposing: Primary screen for NB1643 cells (AID 1347099);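 further: plate controls were DMSO neutral control for no effect and bortezomib positive control for full effect; nearly all actives have a fitted effect of over 50% in size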
In short: (§1)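 Cells seeded at 500-1,000 cells/well in growth media, rested 5 hours at 37 degrees C, 5% CO2, then dosed; MIPE compounds at 11-point (from 0.78 nM) and NPC at 8-point (from 0.59 nM) final concentrations. Viability by CellTiter-Glo luminescence after 48 hours.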

[2] = qHTS of pediatric cancer cell lines to identify multiple opportunities for drug repurposing: Primary screen for LAN-5 cells (AID 1347100);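 further: plate controls were DMSO neutral control for no effect and bortezomib positive control for full effect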
In short: (§2)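 Cells (500-1,000/well) in growth media were settled 5 h at 37 degrees C, then given compounds for 48 h. Viability was read as CellTiter-Glo luminescence. Primary runs used MIPE at 11 points (0.78 nM-46 µM) and NPC at 8 points (0.59 nM-46 µM); follow-ups used 11 points.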

[3] = qHTS of pediatric cancer cell lines to identify multiple opportunities for drug repurposing: Primary screen for BT-12 cells (AID 1347101);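 further: plate controls were DMSO for no effect and bortezomib positive control for full effect; nearly all actives have a fitted effect of over 25% in size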
In short: (§3)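 Cells (500-1,000/well) rested 5 h, then received compounds for 48 h; metabolically active cells were measured by CellTiter-Glo luminescence. Final concentrations spanned up to 46 µM (MIPE, 11-point) or 0.59 nM-46 µM (NPC, 8-point) in primary screens, 11-point in follow-ups.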

[4] = qHTS of pediatric cancer cell lines to identify multiple opportunities for drug repurposing: Primary screen for Rh18 cells (AID 1347102); further: on the % scale 0 is the no-effect control and ±100 the full control effect; nearly all actives have a fitted effect of over 65% in size
In short: as §2

[5] = qHTS of pediatric cancer cell lines to identify multiple opportunities for drug repurposing: Primary screen for OHS-50 cells (AID 1347103); further: nearly all actives have a fitted effect of over 40% in size; further: potency means the concentration at half of the fitted maximal effect;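 on activity change, negative = cytotoxic: plate controls were DMSO neutral control for no effect and bortezomib positive control for full effect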
In short: as §3

[6] = qHTS of pediatric cancer cell lines to identify multiple opportunities for drug repurposing: Primary screen for RD cells (AID 1347104);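 further: plate controls were DMSO for no effect and bortezomib for full effect; nearly all actives have a fitted effect of over 55% in size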
In short: as §1

[7] = qHTS of pediatric cancer cell lines to identify multiple opportunities for drug repurposing: Primary screen for MG 63 (6-TG R) cells (AID 1347105); further: on the % scale 0 is the no-effect control and ±100 the full control effect; nearly all actives have a fitted effect of over 50% in size
In short: as §1

[8] = qHTS of pediatric cancer cell lines to identify multiple opportunities for drug repurposing: Primary screen for control Hh wild type fibroblast cells (AID 1347106);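 further: series mostly up to about 46 µM; on the % scale 0 is the no-effect control and ±100 the full control effect; a drop in luminescence marks cytotoxicity and a rise apparent proliferation; nearly all actives have a fitted effect of over 55% in size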
In short: as §2

[9] = qHTS of pediatric cancer cell lines to identify multiple opportunities for drug repurposing: Primary screen for Rh30 cells (AID 1347107); further: series mostly up to about 46 µM; on the % scale 0 is the no-effect control and ±100 the full control effect; nearly all actives have a fitted effect of over 75% in size
In short: as §2

[10] = qHTS of pediatric cancer cell lines to identify multiple opportunities for drug repurposing: Primary screen for Rh41 cells (AID 1347108);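 further: series mostly up to about 46 µM; luminescence drop marks cytotoxic hits; nearly all actives have a fitted effect of over 70% in size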
In short: as §1

Cc1ccccc1OCC(O)CO (stereo not given)
inactive: Potency [1] | Potency [2] | Potency [3] | Potency [4] | Potency [5] | Potency [6] | Potency [7] | Potency [8] | Potency [9] | Potency [10]

CCCCc1cc2ccccc2c(OCCN(C)C)n1
inactive: Potency [1] | Potency [2] | Potency [3] | Potency [4] | Potency [6] | Potency [7] | Potency [8] | Potency [9] | Potency [10]
active: Potency [5] 15.5 µM

COC(=O)C(c1ccccc1Cl)N1CCc2sccc2C1 (stereo not given)
inactive: Potency [1] | Potency [2] | Potency [3] | Potency [4] | Potency [6] | Potency [7] | Potency [8] | Potency [9] | Potency [10]

CC(=O)O[C@]1(C(C)=O)CC[C@H]2[C@@H]3C=C(C)C4=CC(=O)CC[C@]4(C)[C@H]3CC[C@@]21C
inactive: Potency [1] | Potency [2] | Potency [3] | Potency [4] | Potency [6] | Potency [7] | Potency [9] | Potency [10]

O=C(CN1CCN(Cc2ccc3c(c2)OCO3)CC1)N1c2ccccc2Sc2ccccc21
inactive: Potency [1] | Potency [2] | Potency [3] | Potency [4] | Potency [6] | Potency [7] | Potency [8] | Potency [9] | Potency [10]

CN(C)CCC[C@@]1(c2ccc(F)cc2)OCc2cc(C#N)ccc21
inactive: Potency [1] | Potency [2] | Potency [3] | Potency [4] | Potency [5] | Potency [7] | Potency [8] | Potency [9] | Potency [10]

C/C=C/c1ccc(O)c(OC)c1
inactive: Potency [1] | Potency [2] | Potency [3] | Potency [4] | Potency [5] | Potency [7] | Potency [8] | Potency [9] | Potency [10]

OC[C@H]1O[C@@H]2O[C@H]3[C@H](O)[C@@H](O)[C@@H](O[C@H]4[C@H](O)[C@@H](O)[C@@H](O[C@H]5[C@H](O)[C@@H](O)[C@@H](O[C@H]6[C@H](O)[C@@H](O)[C@@H](O[C@H]7[C@H](O)[C@@H](O)[C@@H](O[C@H]8[C@H](O)[C@@H](O)[C@@H](O[C@H]1[C@H](O)[C@H]2O)O[C@@H]8CO)O[C@@H]7CO)O[C@@H]6CO)O[C@@H]5CO)O[C@@H]4CO)O[C@@H]3CO
inactive: Potency [1] | Potency [2] | Potency [3] | Potency [4] | Potency [5] | Potency [7] | Potency [8] | Potency [10]

CCCN(CCC)S(=O)(=O)c1ccc(C(=O)O)cc1
inactive: Potency [1] | Potency [2] | Potency [3] | Potency [4] | Potency [5] | Potency [7] | Potency [8] | Potency [9] | Potency [10]

C=C[C@H]1CN2CC[C@H]1C[C@H]2[C@H](O)c1ccnc2ccc(OC)cc12
inactive: Potency [1] | Potency [2] | Potency [3] | Potency [4] | Potency [6] | Potency [7] | Potency [8] | Potency [9] | Potency [10]

COc1cc(N)c(Cl)cc1C(=O)NC1CCN(Cc2ccccc2)CC1
inactive: Potency [1] | Potency [2] | Potency [3] | Potency [4] | Potency [6] | Potency [7] | Potency [8] | Potency [9] | Potency [10]

NCc1ccccc1Sc1ccccc1CO
inactive: Potency [1] | Potency [2] | Potency [3] | Potency [4] | Potency [6] | Potency [7] | Potency [8] | Potency [10]

N=C(N)N1CCc2ccccc2C1
inactive: activity change, negative = cytotoxic [1] -5.24% [at 4.84 µM] | activity change, negative = cytotoxic [2] -2.04% [at 4.84 µM] | activity change, negative = cytotoxic [3] -5.09% [at 6.03 µM] | activity change, negative = cytotoxic [4] 1.68% [at 4.84 µM] | activity change, negative = cytotoxic [6] -9.62% [at 4.84 µM] | activity change, negative = cytotoxic [7] -18.3% [at 4.84 µM] | activity change, negative = cytotoxic [8] -9.54% [at 4.84 µM] | activity change, negative = cytotoxic [10] 1.21% [at 4.84 µM]

Cc1cn([C@H]2C[C@H](F)[C@@H](CO)O2)c(=O)[nH]c1=O
inactive: Potency [1] | Potency [2] | Potency [3] | Potency [4] | Potency [5] | Potency [7] | Potency [8] | Potency [9] | Potency [10]

COc1ccc(C(=O)c2ccccc2O)c(O)c1
inactive: Potency [1] | Potency [2] | Potency [3] | Potency [4] | Potency [6] | Potency [7] | Potency [8] | Potency [9] | Potency [10]

CC(C(=O)O)c1cccc(Oc2ccccc2)c1 (stereo not given)
inactive: Potency [1] | Potency [2] | Potency [3] | Potency [4] | Potency [5] | Potency [7] | Potency [8] | Potency [9] | Potency [10]

OCCOCCN1CCN(C2=Nc3ccccc3Sc3ccccc32)CC1
inactive: Potency [1] | Potency [2] | Potency [3] | Potency [4] | Potency [6] | Potency [7] | Potency [9] | Potency [10]

CN(C)CCOC(=O)C(c1ccccc1)C1(O)CCCC1 (stereo not given)
inactive: Potency [1] | Potency [2] | Potency [3] | Potency [4] | Potency [5] | Potency [7] | Potency [8] | Potency [9] | Potency [10]

CC(O)Cn1cnc2c1c(=O)n(C)c(=O)n2C (stereo not given)
inactive: Potency [1] | Potency [2] | Potency [3] | Potency [4] | Potency [5] | Potency [7] | Potency [8] | Potency [9] | Potency [10]

CC1(C)OC[C@@H]2O[C@@]3(C(=O)O)OC(C)(C)O[C@H]3[C@@H]2O1
inactive: Potency [1] | Potency [2] | Potency [3] | Potency [4] | Potency [5] | Potency [7] | Potency [8] | Potency [9] | Potency [10]

COP(=O)(OC)OC(c1ccc(Cl)cc1)P(=O)(OC)OC (stereo not given)
inactive: Potency [1] | Potency [2] | Potency [3] | Potency [4] | Potency [5] | Potency [7] | Potency [10]

CC(C)Nc1cccnc1N1CCN(C(=O)c2cc3cc(NS(C)(=O)=O)ccc3[nH]2)CC1
inactive: Potency [1] | Potency [2] | Potency [3] | Potency [4] | Potency [6] | Potency [7] | Potency [8] | Potency [9] | Potency [10]

CN1CCN(C2=Nc3ccccc3Sc3ccc(Cl)cc32)CC1
inactive: Potency [1] | Potency [2] | Potency [3] | Potency [4] | Potency [6] | Potency [7] | Potency [8] | Potency [9] | Potency [10]

CCC1NC(=O)c2cc(S(N)(=O)=O)c(Cl)cc2N1 (stereo not given)
inactive: Potency [1] | Potency [2] | Potency [3] | Potency [4] | Potency [5] | Potency [7] | Potency [8] | Potency [9] | Potency [10]

CCCCC(CC)COC(=O)/C=C/c1ccc(OC)cc1 (stereo not given)
inactive: Potency [1] | Potency [2] | Potency [3] | Potency [4] | Potency [6] | Potency [7] | Potency [8] | Potency [9] | Potency [10]

— PubChem BioAssay (NCATS)
